Data taken from PubChem BioAssay (NCATS).
Inconclusive results are not listed. Calls of active or inactive are those of the source. Calls follow the shape of the full dose curve.

Target: Vitamin D3 receptor (Homo sapiens) (UniProt P11473)
Test: qHTS assay for small molecule antagonists of vitamin D receptor signaling (AID 588541);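 as to activity change, negative = inhibition: receptor activated by calcitriol during compound treatment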
Settings: HEK293T VDR-UAS-bla, beta-lactamase ratio, antagonist mode; series mostly up to 76.7 µM; activity change, negative = inhibition: at the top concentration
From the text: NIH Chemical Genomics Center [NCGC]
U.S. Environmental Protection Agency [EPA]
National Institutes of Environmental Health Sciences [NIEHS]
National Toxicology Program [NTP]
The Vitamin D receptor (VDR) is a member of nuclear hormone receptor superfamily and it plays a critical role in calcium homeostasis and bone metabolism. It plays a role in inducing cell differentiation, inhibiting cell growth and in thrombogenicity. So, VDR that mediates these effects represents a pharmacological target in prevention and treatment of hyperproliferative malignancies, such as cancer and psoriasis, cardiovascular, immunological, inflammatory and renal diseases etc.
NCGC Assay Protocol Summary
Using a beta-lactamase reporter-gene under control of Vitamin D receptor (VDR) response element, a cell-based assay [GeneBLAzer (VDR -UAS-bla assay developed by Invitrogen] was used to measure VDR ligands signaling. GeneBLAzer VDR -UAS-bla HEK293T cells were used with assay medium containing 2% charcoal-stripped FBS. The assay was performed in clear bottom black Greiner 1536-well plates. Library compounds were measured for their ability to inhibit the reporter gene activity. Compounds were screened in a titration series in 1536-well format. The fluorescence intensity (405 nm excitation, 460/530 nm emission) was measured using an EnVision plate reader. Data was normalized relative to 1-alpha,25-Dihydroxy vitaminD3 control (50 nM, 100%) and DMSO only wells (basal, 0%). Concentration-response titration points for each compound were fitted to the Hill equation yielding concentrations of half-maximal inhibition (IC50) and maximal response (efficacy) values.
qHTS protocol for VDR beta-lactamase assay in antagonist mode
[Step] [Parameter] [Value] [Description]
1. Reagent; 5 uL; 2000 cells/well
2. Incubation; 37 C for 5 hrs
4. Controls (DMSO); 23 nL,
5. Agonist (Stimulator); 1uL; 1-alpha,25-Dihydroxy vitaminD3 at 50 nM and 3 nM final concentrations
6. Incubation; 37 C for 16 hrs
7. Detection reagent; 1 uL of CCF4-dye
8. Incubation; RT for 2 hrs
9. Detection; Fluorescence; Envision plate reader
% is scaled to controls: 0 for no effect and ±100 for the full control effect.

Sequence of Vitamin D3 receptor (Homo sapiens) (P11473 whole entry, looked up): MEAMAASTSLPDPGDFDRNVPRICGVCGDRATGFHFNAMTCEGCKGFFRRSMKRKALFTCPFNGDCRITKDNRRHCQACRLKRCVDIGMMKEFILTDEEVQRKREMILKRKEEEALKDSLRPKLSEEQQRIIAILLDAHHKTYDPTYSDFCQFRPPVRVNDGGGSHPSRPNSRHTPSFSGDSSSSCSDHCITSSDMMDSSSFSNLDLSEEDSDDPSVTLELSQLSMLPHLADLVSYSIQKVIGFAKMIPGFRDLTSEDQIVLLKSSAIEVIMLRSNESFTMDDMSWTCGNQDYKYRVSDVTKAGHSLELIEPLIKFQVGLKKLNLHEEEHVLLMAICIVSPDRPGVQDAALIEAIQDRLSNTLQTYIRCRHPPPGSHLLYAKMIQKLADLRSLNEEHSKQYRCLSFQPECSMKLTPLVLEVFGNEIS

Row | SMILES | activity change, negative = inhibition | Potency
1 | COC(=O)c1ccc(C(=O)OC)cc1 | -4.27% (inactive) | 
2 | CCCCCCCCCCCCCO | 7.29% (inactive) | 
3 | C=CC(=O)OCC(C)OCC(C)OCC(C)OC(=O)C=C (stereo not given) | 3.15% (inactive) | 
4 | C=CCCCCCCCCCCCC | 2.43% (inactive) | 
5 | Cc1ccc2c(c1)C(=O)OC2=O | -2.13% (inactive) | 
6 | COC(=O)c1cccc(C)c1S(=O)(=O)NC(=O)Nc1nc(OCC(F)(F)F)nc(N(C)C)n1 | 2.12% (inactive) | 
7 | N[C@@H]1[C@@H](O)[C@H](O)[C@@H](CO)O[C@H]1O | 1.4% (inactive) | 
8 | O=C(O)C(c1ccc(Cl)cc1)c1ccc(Cl)cc1 | 4.98% (inactive) | 
9 | c1ccc(-c2ccc(-c3ccccc3)cc2)cc1 | 8.23% (inactive) | 
10 | CCOc1ccc(NC(=O)OC(C)C)cc1OCC | -3.18% (inactive) | 
11 | CCCCOCCOCCOC(=O)CCCCC(=O)OCCOCCOCCCC | 4.28% (inactive) | 
12 | CC(=O)OC(C)(C)C1CC=C(C)CC1 (stereo not given) | -0.0771% (inactive) | 
13 | CCCCCCCCCCCCCc1ccccc1 | -3.49% (inactive) | 
14 | C=C(C)C(=O)OCCOCCOCCOC(=O)C(=C)C | 4.58% (inactive) | 
15 | Brc1ccc(Br)c(Br)c1 | -4.27% (inactive) | 
16 | Clc1nc(Cl)c(Cl)c(Cl)c1Cl | 0.322% (inactive) | 
17 | Nc1cc(Cl)nc(C(=O)O)c1Cl | 9.06% (inactive) | 
18 | CCC(=O)OCCc1ccccc1 | 0.477% (inactive) | 
19 | C/C=C/C=C/CCCCCCCO | 2.99% (inactive) | 
20 | O=C(OCC1CCC2OC2C1)C1CCC2OC2C1 (stereo not given) | -1.44% (inactive) | 

Row | SMILES | activity change, negative = inhibition | Potency
21 | O=[N+]([O-])c1ccc(O)cc1C(F)(F)F | -3.37% (inactive) | 
22 | C=CC(=O)OCCOc1ccccc1 | -0.919% (inactive) | 
23 | CCCCCCCCCC[N+](C)(C)Cc1ccccc1 | -9.31% (inactive) | 
24 | Cc1cc(C)c(N)c(Cl)c1 | -5.19% (inactive) | 
25 | NN(c1ccccc1)c1ccccc1 | 2.85% (inactive) | 
26 | CC1COCc2cc3c(cc21)C(C)(C)C(C)C3(C)C (stereo not given) | 10.5% (inactive) | 
27 | OCCC(F)(F)C(F)(F)C(F)(F)C(F)(F)C(F)(F)C(F)(F)C(F)(F)C(F)(F)F | 2.94% (inactive) | 
28 | C=CC(=O)OCCOCC(CC)(COCCOC(=O)C=C)COCCOC(=O)C=C |  | 28.2 µM (active)
29 | C=CCOc1nc(OCC=C)nc(OCC=C)n1 | 1.55% (inactive) | 
30 | CCOC(=O)C(C)Oc1ccc(Oc2nc3ccc(Cl)cc3o2)cc1 (stereo not given) | -8.48% (inactive) | 
31 | Cn1sccc1=O | 2.78% (inactive) | 
32 | COC(=O)c1c(Cl)nn(C)c1S(=O)(=O)NC(=O)Nc1nc(OC)cc(OC)n1 | 6.62% (inactive) | 
33 | CC(C)c1cccc(C(C)C)c1 | 2.23% (inactive) | 
34 | CCCCCCCCCCCCc1ccccc1 | 14.4% (inactive) | 
35 | CCCCCCCC[Si](OCC)(OCC)OCC | -4.32% (inactive) | 
36 | CCCCCCC(O)CCCCCCCCCCC(=O)O (stereo not given) | -3.05% (inactive) | 
37 | CC(C)c1ccc(C(C)C)cc1 | 4.22% (inactive) | 
38 | CC(C)c1ccc2cc(C(C)C)ccc2c1 | 1.61% (inactive) | 
39 | Fc1ccc(Br)cc1 | 4.15% (inactive) | 
40 | O=c1[nH]c(=O)c2[nH]cnc2[nH]1 | 2.28% (inactive) | 
